This is a sample that favours compounds with a hit; in the whole collection about 9.2% have one here.
ELG1 DNA repair: qHTS screen for small molecules that inhibit ELG1-dependent DNA repair in human embryonic kidney (HEK293T) cells expressing luciferase-tagged ELG1. HEK293T ELG1-luciferase reporter, luminescence, 16 h; DNA damage induced by 5-fluorouridine. Potency, µM (highest dose often 46.1 µM), inactives show at the highest dose activity change, negative = inhibition, actives largely listed as inhibitors. 2.3% of 330,000 active; also: % is scaled to controls: 0 for no effect and ±100 for the full control effect; nearly all actives have a fitted effect of over 55% in size
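In this reporter screen, reduction of luminescence relative to DMSO vehicle indicated activity. Compounds and 5-fluorouridine were added together to 2,000 cells per well, incubated for 16 hr at 37 °C, then developed with ONE-Glo.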
NPC1 promoter act: qHTS Assay for NPC1 Promoter Activators. Huh7 NPC1 promoter luciferase reporter, 24 h. Potency, µM (titrated, usually from 9.22 µM), for the others: at the top dose activation, usual class: activators. 2.4% of 320,000 active; also: % of control where 0% means no effect; nearly all actives have a fitted effect of over 60% in size
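Quantitative HTS used a cell-based reporter: Huh7 cells stably bearing the NPC1 promoter upstream of luciferase were treated with compounds for 24 h, and promoter activation was read as luminescence.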
ELG1 genotoxic: qHTS screen for small molecules that induce genotoxicity in human embryonic kidney (HEK293T) cells expressing luciferase-tagged ELG1. HEK293T ELG1-luciferase reporter, luminescence, 16 h. Potency, µM (doses to about 46 µM), for the others: top-dose activity change, positive = activation, actives largely listed as activators. 1.3% of 330,000 active. AID 504466, 2011; also: % of control where 0% means no effect; nearly all actives have a fitted effect of over 60% in size
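After overnight (16 hr) compound treatment at 37 °C, ELG1-luciferase HEK293T cells were lysed with ONE-Glo; luminescence quantified 30 min later at room temperature.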
FLuc modulator: qHTS profiling assay for firefly luciferase inhibitor/activator using purifed enzyme and Km concentrations of substrates (counterscreen for miR-21 project). Luciferin 4-monooxygenase (Photinus pyralis), P08659. purified FLuc, Km substrates, luminescence inhibition. Potency, µM (highest dose often 57.5 µM), for inactives: at the top dose activity change, negative = inhibition, hits mostly inhibitors. 6.9% of 360,000 active;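 also: plate controls were vehicle for no effect and reference inhibitor for full effect; nearly all actives have a fitted effect of over 55% in size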
Target sequence (P08659 whole entry, looked up): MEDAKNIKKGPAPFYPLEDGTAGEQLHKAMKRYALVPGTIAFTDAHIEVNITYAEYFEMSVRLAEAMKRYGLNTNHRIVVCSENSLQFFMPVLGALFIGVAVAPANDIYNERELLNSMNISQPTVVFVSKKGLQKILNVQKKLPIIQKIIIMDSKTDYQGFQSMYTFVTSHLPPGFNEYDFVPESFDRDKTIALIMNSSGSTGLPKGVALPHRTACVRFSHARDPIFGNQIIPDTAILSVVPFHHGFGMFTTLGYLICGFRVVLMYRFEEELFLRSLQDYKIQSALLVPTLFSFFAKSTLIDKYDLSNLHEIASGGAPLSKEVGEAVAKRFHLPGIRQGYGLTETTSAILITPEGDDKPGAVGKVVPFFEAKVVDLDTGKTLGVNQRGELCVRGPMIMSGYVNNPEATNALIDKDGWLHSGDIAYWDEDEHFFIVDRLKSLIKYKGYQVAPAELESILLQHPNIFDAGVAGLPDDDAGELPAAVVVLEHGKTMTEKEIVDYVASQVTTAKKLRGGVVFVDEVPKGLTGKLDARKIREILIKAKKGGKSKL
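Purified P. pyralis luciferase (10nM final) with 10uM D-luciferin and 10uM ATP (Km levels) in 50mM Tris acetate pH 7.5, 10mM Mg acetate, 0.01% Tween-20, 0.05% BSA; qHTS 6-point titration, ~60 µM downward; luminescence read.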
Rab9 promoter act: qHTS Assay for Rab9 Promoter Activators | 2.8% of 320,000 active | Huh7 Rab9 promoter-luciferase reporter, luminescence, 24 h | Potency, µM (doses to about 9.22 µM), for the others: top-dose activation, negative = inhibition, most hits filed as activators; also: % of control where 0% means no effect; nearly all actives have a fitted effect of over 60% in size
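Stable Rab9-luc Huh7, 1500 cells/well, 2 h settle; cmpd in DMSO, 24 h, 37 °C/5% CO2; luciferase reagent 10 min RT; luminescence.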
SMN2 splice enh: qHTS Assay for Enhancers of SMN2 Splice Variant Expression. HEK293 SMN2-luciferase splicing reporter, luminescence, 30-36 h. Potency, µM (doses to about 46.1 µM), for inactives: at the top dose activity change, positive = activation, usual class: activators. AID 1458, 2008. 2.8% of 210,000 active; also: % of control where 0% means no effect; nearly all actives have a fitted effect of over 55% in size
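HEK293 cells carry an SMN2 minigene-luciferase reporter in which exon 7 inclusion puts luciferase in frame. Cells were seeded at 2000 cells/well, attached for 10-12 hours, then exposed to compounds for 30-36 hours at 37C before ONE-Glo luminescence.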
* marks the source's active call; other numbers are inactive results; u = inconclusive; x = not tested or not shown; [ ] = remark or other dose. Calls follow the shape of the dose curve; as a rule, active = well fitted curve in the direction sought with a large enough effect; inconclusive = small, poorly fitted or top-dose-only effect, or another doubt; inactive = no such curve, though single readings can be large; an effect the other way counts as inactive or inconclusive. Potency is read from the fitted curve at half-maximal effect.

SMILES | ELG1 DNA repair | NPC1 promoter act | ELG1 genotoxic | FLuc modulator | Rab9 promoter act | SMN2 splice enh
O=C(c1ccccc1)c1ccc(Sc2ccc([N+](=O)[O-])cc2)cc1 | 11.6µM* | -5.6% | -4.0% | -1.1% | -13.9% | x
CCc1noc(C)c1C(=O)Nc1nc(-c2ccc(OC)c(OC)c2)cs1 | u | -4.0% | -38.9% | -12.9% | -7.0% | x
Cc1nccc(-c2ccc3c(c2)OCO3)n1 | -5.5% | 0.4% | 6.6% | -1.2% | 3.0% | 7.0%
O=C(Nc1ccccc1Cl)NC1(C(=O)NCc2cccnc2)CCCCC1 | 10.7% | -5.2% | -0.3% | -2.6% | -1.8% | x
O=C(CNC(=O)c1ccco1)Nc1ccc2c(c1)OCCO2 | u | 1.78µM* | 1.16µM* | 6.01µM* | 1µM* | x
COc1cc2c3cc1Oc1cc(ccc1O)C[C@@H]1c4c(cc(OC)c(O)c4Oc4ccc(cc4)C[C@H]3[N+](C)(C)CC2)CC[N+]1(C)C | x | x | x | x | x | 5.8%[9.22 µM]
Cc1cc(N2CCN(C)CC2)nc2ccc(NC(=S)N3CCN(c4ccc(F)cc4)CC3)cc12 | -14.2% | -8.5% | -2.9% | -0.1% | -10.1% | -21.9%
COc1ccc(-c2csc(NNC3=NCCCCC3)n2)cc1 | u | -0.3% | -0.5% | u | 15.1% | -1.8%
CCOc1ccc(OCC)c(NC(=O)CCc2nc3cccnc3n2-c2ccccc2)c1 | x | x | x | 5.8% | x | -17.6%
Cc1cc(C)nc(N2C(=O)CC(C(C)c3ccccc3)C2=O)n1 (stereo not drawn) | 6.7% | -0.6% | 0.4% | 2.9% | -2.4% | -2.1%
O=C(COc1cccc(Br)c1)N/N=C1\CCCc2ccccc21 | u | 7.3% | 9.5% | u | 14.6% | 10.4%
CCOc1ccccc1/C=C/C(=O)c1ccc(Cl)cc1 | u | 16.8% | 9.8% | u | 10.7% | -58.2%
COc1cc(SC)ccc1C(=O)Nc1nccs1 | u | 0.891µM* | u | 0.601µM* | 0.562µM* | x
COc1ccc(C(=O)N2N=C(c3ccc(NS(C)(=O)=O)cc3)CC2c2cccs2)cc1 (stereo not drawn) | 18.3µM* | -3.7% | -5.7% | -1.7% | 1.1% | x
O=C(N/N=C/c1ccc(Cl)cc1)Nc1ccccc1 | u | u | u | 4.26µM* | u | u
CCc1ccccc1NC(=O)C1CCN(C2=NS(=O)(=O)C(c3ccc(C)c(C)c3)=C2C)CC1 | x | x | x | -6.5% | x | x
CC(=O)N1N=C(c2ccc(C)cc2)OC1c1ccc(C(C)C)cc1 (stereo not drawn) | u | 2.51µM* | u | 3.01µM* | 2.51µM* | u
O=C(CCSCc1ccccc1)Nc1ccc2c(c1)OCCO2 | u | -1.6% | 7.1% | 9.53µM* | 10.0% | x
Cc1cccc2c1OCC/C2=N\NC(=O)COc1ccccc1 | u | u | u | 19µM* | u | 9.1%
O=C(COc1ccc([N+](=O)[O-])cc1)Nc1cccnc1 | 4.2% | -0.7% | -2.2% | -10.7% | 2.0% | x
O=C1C(Cl)=C(NS(=O)(=O)c2ccc([N+](=O)[O-])cc2)C(=O)c2ccccc21 | 18.3µM* | -0.2% | -16.9% | 26.9µM* | -2.8% | x
CC(C)COC(=O)c1ccc(NC(=O)C2C3CCC(C3)C2C(=O)O)cc1 (stereo not drawn) | u | 3.98µM* | u | 16.9µM* | 1.12µM* | 21.3%
COc1ccc(N2CCN(c3cc(C)c4ccc(O)cc4n3)CC2)cc1 | -6.1% | -1.8% | 1.7% | 3.6% | 1.4% | 16.3%
CCOc1ccc2nc(N3CCCC(C(=O)Nc4cc(Cl)c(OC)cc4OC)C3)sc2c1 (stereo not drawn) | x | x | x | 2.69µM* | x | u
CCn1cc(/C=N\NC(=O)c2csc3ccccc23)c(C)n1 | u | 0.9% | 28.6% | u | 9.5% | -10.8%
